Data as given in PubChem BioAssay (NCI).
This is part of a sample that, as a whole, favours compounds with a hit. Of some 79,000 tested, about 15% had one in any assay. No stated cut-off is given here; in the data, active means growth inhibition above about 70%; inactive means the rest.

How the values were obtained:
[1] = NCI Yeast Anticancer Drug Screen. Data for the rad50 strain (AID 155);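 further: 0% = growth of vehicle-only cultures of the same strain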; details: S. cerevisiae rad50 strain growth inhibition; at 50.0 µM; active compounds read high
Procedure, shortened: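 DNA repair mutant yeast, compound exposure, growth read-out; inhibition is taken relative to vehicle.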

[2] = NCI Yeast Anticancer Drug Screen. Data for the mec2-1 strain (AID 157); details: S. cerevisiae mec2-1 strain, at 50.0 µM, active compounds read high
Procedure, shortened: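 Each compound was tested on mec2-1 yeast, a strain altered in DNA damage repair or cell cycle control. Growth inhibition is reported relative to vehicle.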

[3] = NCI Yeast Anticancer Drug Screen. Data for the sgs1 mgt1 strain (AID 161);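 further: 0% = growth of cultures given vehicle only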; details: S. cerevisiae sgs1 mgt1 strain, at 50.0 µM, active compounds read high
Procedure, shortened: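 Test agents were incubated with a DNA-repair-mutant yeast strain. Growth was then read and compared against vehicle-treated controls.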

[4] = NCI Yeast Anticancer Drug Screen. Data for the cln2 rad14 strain (AID 165);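 further: 0% = growth equal to vehicle treated cultures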; details: S. cerevisiae cln2 rad14 strain, at 50.0 µM, active compounds read high
Procedure, shortened: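 Test compounds were added to cln2 rad14 yeast cultures; inhibition of growth was then determined by comparison with vehicle treatment.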

[5] = NCI Yeast Anticancer Drug Screen. Data for the bub3 strain (AID 167); details: S. cerevisiae bub3 mutant strain, at 50.0 µM, active compounds read high
Procedure, shortened: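 In this screen, a yeast mutant lacking normal mitotic checkpoint function is challenged with compound. Relative growth versus vehicle gives the inhibition value.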

[6] = NCI Yeast Anticancer Drug Screen. Data for the mlh1 rad18 strain (AID 175); details: S. cerevisiae mlh1 rad18 strain growth inhibition; at 50.0 µM; active compounds read high
Procedure, shortened: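 Inhibition values reflect reduced growth of mutant yeast versus vehicle-treated controls following compound exposure; the mutations affect DNA damage repair.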

Measured: growth inhibition

CC(=O)NCC1(c2ccccc2)CCN(CC2COc3ccccc3O2)CC1 (stereo not given)
inactive: [1] -15.3% | [2] -16.4% | [3] -15.2% | [4] 16% | [5] 17.1% | [6] 9.45%

NN1CCOC1=O
inactive: [1] 1.4% | [2] -35.9% | [3] 11.7% | [4] -2.9% | [5] -14.1% | [6] -1.7%

O=C(Cc1n[nH]c(=S)nc1CC(=O)c1cccnc1)c1cccnc1
inactive: [1] 7.8% | [2] 12.2% | [3] 16.1% | [4] -1% | [5] 26.8% | [6] 2.7%

COC(=O)C1CCCN1C(=O)c1ccccc1 (stereo not given)
inactive: [1] 3.6% | [2] -0.4% | [3] -16.2% | [4] -36.8% | [5] -5% | [6] 11.6%

Nc1nc(N)c(N=Nc2ccc(C(=O)O)c(O)c2)c(N)n1
inactive: [1] 5.5% | [2] 3.5% | [3] -0.7% | [4] 12.8% | [5] -11.9% | [6] 13%

CC=C=C(C)CN
inactive: [1] -6.4% | [2] -3.8% | [3] -9.6% | [4] -7.95% | [5] -6.25% | [6] -8.45%

O=S(=O)(Cc1ccccc1)c1ncc(Cl)cn1
inactive: [1] 8.9% | [2] 6.65% | [3] 13.2% | [4] -5.55% | [5] 16.9% | [6] 16.4%

CC(=O)CCn1ncc(Cl)c(Cl)c1=O
inactive: [1] 1.4% | [2] -18.3% | [3] 3.6% | [4] 7.7% | [5] 1.15% | [6] 4.3%

O=C1CC2(C(=O)N1CN1CCOCC1)c1ccccc1-c1ccccc12
inactive: [1] -7.55% | [2] -4.5% | [3] 15.6% | [4] 3.7% | [5] 4.05% | [6] -11.1%

O=C(OCC1OC(OC(=O)N(c2ccccc2)c2ccccc2)C(OS(=O)(=O)c2ccc([N+](=O)[O-])cc2)C1OC(=O)c1ccccc1)c1ccccc1 (stereo not given)
inactive: [1] 34.1% | [2] -5.05% | [3] -5.05% | [4] -10% | [5] 0.1% | [6] 24%

C=C(Br)CN1CCC2(c3ccccc3)C(=O)C([Se]c3ccccc3)CCC12 (stereo not given)
inactive: [1] -5.45% | [2] 8.15% | [3] 8.9% | [4] -7.25% | [5] -1.35% | [6] -0.95%

CCOC(OCC)C(O)c1ccccc1 (stereo not given)
inactive: [1] -17.2% | [2] -17% | [3] -11.9% | [4] -15% | [5] -12.6% | [6] -11%

CCCOc1cc2c(cc1C(C)c1ccc(OC)cc1)OCO2 (stereo not given)
inactive: [1] 9.8% | [2] -4.35% | [3] 15.8% | [4] -1.9% | [5] -14.4% | [6] -53%

NC(=O)c1cn[nH]c1N
inactive: [1] 4.05% | [2] 6.2% | [3] 14.2% | [4] -29.6% | [5] -3.4% | [6] 0.55%

COC(=O)C1C2CC3C1C3C2C(=O)OC (stereo not given)
inactive: [1] -14.2% | [2] -8.2% | [3] -4.45% | [4] 19.6% | [5] -14.6% | [6] -18.6%

COC1(OC)CCC2=C(C)C(=O)CCC2(CO)C1 (stereo not given)
inactive: [1] 15.7% | [2] -2.95% | [3] -5.95% | [4] -51.8% | [5] -14.4% | [6] -1.9%

O=c1c2cccnc2ncn1CCCN1CCCCC1
inactive: [1] -23.8% | [2] 1.85% | [3] 9.25% | [4] -7.5% | [5] 5.65% | [6] -6.25%

CC(=O)N1CCCCCC1=O
inactive: [1] -30.3% | [2] -16.9% | [3] 25.4% | [4] -7.55% | [5] 1.95% | [6] -26.8%

O=C(Nc1ccc(Cl)cc1)Nc1nnc2nc(C(C(=O)c3cccs3)c3nc4nnc(NC(=O)Nc5ccc(Cl)cc5)n4[nH]c3=O)c(=O)[nH]n12
inactive: [1] 1.55% | [2] 12.2% | [3] 0.1% | [4] 15.8% | [5] 0.05% | [6] -13.8%

CC(=O)Oc1ccc(I)cc1C(=O)O
inactive: [1] 5.7% | [2] -29.4% | [3] 1.25% | [4] -12.7% | [5] 6.75% | [6] -11.8%

Nc1ccc(Br)c(N)c1
inactive: [1] -0.95% | [2] -3.65% | [3] -5.35% | [4] -16.9% | [5] -21.6% | [6] -24.9%

N#Cc1nc(CC(=O)c2ccc(Cl)c(Cl)c2)c(CC(=O)c2ccc(Cl)c(Cl)c2)nc1C#N
inactive: [1] 12.1% | [2] 10.4% | [3] 9.2% | [4] 31.4% | [5] 27.6% | [6] 20.2%

NC(=O)c1nnc2c(F)cccc2c1N
inactive: [1] -39.2% | [2] -29.4% | [3] -15.3% | [4] -0.8% | [5] -27.2% | [6] -24.6%

Cc1cccc2c(C=O)c[nH]c12
inactive: [1] 8.9% | [2] -3.1% | [3] -13.4% | [4] -9.55% | [5] 4.95% | [6] 14.2%

CCOP(=O)(OCC)C(F)(F)Cc1cnc(C)c2c1COC(C)(C)O2
inactive: [1] -14.8% | [2] -34.8% | [3] -32.5% | [4] -16.7% | [5] 17.9% | [6] -27.3%

COC(=O)c1cc(C)n(C)c(=O)c1CNS(=O)(=O)c1ccc(C)cc1
inactive: [1] -1.25% | [2] 6.45% | [3] 0.85% | [4] -6% | [5] -2.8% | [6] -12.3%

CN1N=C(c2ccccc2)C(C(c2ccccc2[N+](=O)[O-])C2C(=O)N(C)N=C2c2ccccc2)C1=O (stereo not given)
inactive: [1] 46.8% | [2] 34.6% | [3] 8.5% | [4] 3.4% | [5] -3.4% | [6] -2.1%

CC#CC#C/C=C1/C=CC2(CC=CO2)O1 (stereo not given)
inactive: [1] 1.55% | [2] 7.95% | [3] 9.85% | [4] 12.3% | [5] 25.3% | [6] 29.6%

Cc1ccc2[nH]c(C)c(C(=O)c3cccnc3)c2c1
inactive: [1] -7.55% | [2] 0.85% | [3] 13.2% | [4] -13.3% | [5] -18.6% | [6] -8.4%

CC1CCCN(C(=O)/C=C/c2ccccc2)C1 (stereo not given)
inactive: [1] 9.25% | [2] -19.2% | [3] -6.45% | [4] -45.8% | [5] 6.3% | [6] -3.8%

O=C(O)c1cccc(C(=O)O)c1S(=O)Cc1ccccc1 (stereo not given)
inactive: [1] 3.45% | [2] -15.1% | [3] 1.2% | [4] -0.15% | [5] -17.1% | [6] 17.9%

O=C(OCc1ccccc1)c1ccccc1O
inactive: [1] 39.1% | [2] 16.1% | [3] 46.1% | [4] -16.1% | [5] 22.8% | [6] 57.5%

CN(C)/N=C/c1cn(C)c(=O)n(C)c1=O
inactive: [1] 0.15% | [2] 3% | [3] 5.75% | [4] -5.55% | [5] -20.3% | [6] 1.85%

O=C(Cn1c2c(c3ccccc31)CCCC2)N1CCCC1
inactive: [1] -11.8% | [2] -39.9% | [3] 0.05% | [4] 2.75% | [5] 7.05% | [6] -23.7%

CC(=O)OCC1OC(n2cnc3c(=S)nc[nH]c32)C(OC(C)=O)C1N(C)C(C)=S (stereo not given)
inactive: [1] 38.5% | [2] -4% | [3] 37.6% | [4] 9.85% | [5] 1.25% | [6] 12.6%

O=[N+]([O-])c1cc2c(cc1O)[nH]c1cccc([N+](=O)[O-])c12
inactive: [1] -2.25% | [2] -11.4% | [3] -42.5% | [4] 21.1% | [5] -15.8% | [6] -22.6%

CC1(c2ccc(C(O)c3ccccc3)s2)OCCO1 (stereo not given)
inactive: [1] 1.8% | [2] 7.3% | [3] 10.9% | [4] 12.9% | [5] 11.4% | [6] 15.6%

CCCCCCCCCCCCCCCCCCOCCOCCOCCOCCO
inactive: [1] -21.7% | [2] -10.3% | [3] -23.5% | [4] -43.5% | [5] -3.25% | [6] -19.5%

CC(=O)CC(C)(C)S(=O)(=O)Cc1ccccc1
inactive: [1] -3.4% | [2] 11.2% | [3] 6.9% | [4] -5.85% | [5] 19.4% | [6] 6.3%

CC(=O)NC(C)(C)C1CCC(C)CC1 (stereo not given)
inactive: [1] -7.95% | [2] 5.45% | [3] 1.55% | [4] 8.05% | [5] 9.65% | [6] -38.8%
